The list is not random: actives were taken first. Their share in the collection is about 10%.
ALOX12 inhib: blocks human 12-lipoxygenase activity | P18054 | purified 12-hLO, xylenol orange hydroperoxide absorbance | Potency, µM (highest dose often 57.1 µM), hits mostly inhibitors | actives 0.12% (n = 150,000) | AID 1452; active = well fitted inhibition curve with a large enough effect; inconclusive = small, poorly fitted or top-dose-only effect; note: nearly all actives have a fitted effect of over 55% in size
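Purified human 12hLO (150 nM), preincubated 15 min with compound, then 40 uM arachidonic acid for 30 min, room temperature, Hepes pH 7.0 with 0.01% Triton X-100. Hydroperoxide detected by ferrous iron/xylenol orange; 573/405 nm absorbance ratio gives reaction progress.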
HPGD block: blocks human HPGD enzyme activity; P15428; purified HPGD, NADH fluorescence kinetic, PGE2 substrate; Potency, µM, actives largely listed as inhibitors; actives 4.3% (n = 150,000)
Target sequence (P15428 whole entry, looked up): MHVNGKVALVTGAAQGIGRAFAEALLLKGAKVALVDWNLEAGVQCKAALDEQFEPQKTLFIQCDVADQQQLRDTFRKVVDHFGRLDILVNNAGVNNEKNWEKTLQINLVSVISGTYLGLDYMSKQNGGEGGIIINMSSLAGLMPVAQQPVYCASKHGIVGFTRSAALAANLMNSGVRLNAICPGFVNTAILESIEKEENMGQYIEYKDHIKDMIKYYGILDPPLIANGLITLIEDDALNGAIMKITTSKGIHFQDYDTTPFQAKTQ
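20 nM HPGD preincubated 15 min at room temperature with compound in 50 mM Tris-HCl pH 8, 0.01% Tween 20. Started with 1 mM NAD+ and 30 uM prostaglandin E2; NADH fluorescence (360/450 nm) read 5 times over 30-s intervals, last minus first.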
ALDH1A1 inh: ALDH1A1 (human) enzyme inhibition; AID 1030; actives 7.3% (n = 220,000); Potency, µM (titrated, usually from 75.3 µM), actives largely listed as inhibitors; P00352; Purified ALDH1A1, NADH fluorescence, propionaldehyde substrate
Lamin A splicing: changes lamin A minigene splicing in HeLa cells; actives 0.01% (n = 200,000); HeLa LMNA splicing GFP/RFP minigene ratio, 48 h; AID 1487; Potency, µM (highest dose often 46.1 µM), actives largely listed as inhibitors; active = well fitted inhibition curve with a large enough effect in the signal ratio, with a control signal flat, not every such curve was filed as active; inconclusive = small, poorly fitted or top-dose-only effect, or effect the other way, or a change in a side signal; the % refers to the signal ratio
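S3 HeLa cells stably expressing lamin A-EGFP splicing minigene plus DsRed2, 600 cells/well, 48 h compound exposure at 37C. Laser-scanning cytometry; analysed as GFP (500-530 nm)/RFP (575-640 nm) total intensity ratio; 0.5% DMSO vehicle.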
PNC inhibitor: perinucleolar compartment assembly inhibition; PC3M PTB-GFP, PNC prevalence imaging, 16 h; stronger effect = lower value; activity change (PNC), negative = inhibition, % at 10 µM; actives 3.1% (n = 140,000);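 active = readout at or below -70, meaning at least 70% loss of cells showing the perinucleolar compartment, a nuclear body marking cancer cells; inconclusive = readout between -30 and a set limit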
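Read-out is percentage of cells bearing a perinucleolar compartment, from automated 20x imaging of fixed, Hoechst-stained PC3M PTB-GFP cells. Cells were seeded 4 h, then exposed 16 h to compound (23 nl of library stock) in duplicate plates.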
A number is an active result; [ ] = another dose, or the depositor's remark. Unless noted, calls come from the whole dose curve; as a rule, active = well fitted inhibition curve with a large enough effect (not every such curve was filed as active); inconclusive = small, poorly fitted or top-dose-only effect, or another doubt; inactive = no such curve, though single readings can be large or run the other way.

CCC(C)c1ccc(NC(=S)NC2CCN(Cc3ccccc3)CC2)cc1 (centres undefined) was read as ALOX12 inhib inconclusive, HPGD block inactive, ALDH1A1 inh 7.1µM, Lamin A splicing inactive and PNC inhibitor inconclusive.
For COC(=O)c1ccc2c(=O)n(CCN3CCOCC3)c(SCC(=O)C(C)(C)C)nc2c1 the results were ALOX12 inhib inactive, HPGD block inactive, ALDH1A1 inh 12.6µM, Lamin A splicing inactive and PNC inhibitor inactive.
For O=C(Nc1ccccn1)c1cc(-n2cnnc2)ccc1Cl the results were ALOX12 inhib inactive, HPGD block inactive, ALDH1A1 inh inactive, Lamin A splicing inactive and PNC inhibitor inactive.
Screening Fc1cccc(CSc2nc3ncccc3[nH]2)c1 returned ALOX12 inhib inactive, HPGD block 18µM, ALDH1A1 inh inconclusive, Lamin A splicing inconclusive and PNC inhibitor inactive.
Screening CC1(C)CC(=O)c2sc(NC(=O)c3ccco3)nc2C1 returned ALOX12 inhib inactive, HPGD block inactive, ALDH1A1 inh 22µM, Lamin A splicing inactive and PNC inhibitor inactive.
`Cc1ccc2cc(CN(C(=O)c3ccco3)c3ccccc3C)c(=O)[nH]c2c1` gave ALOX12 inhib inactive, HPGD block inactive, ALDH1A1 inh 4.5µM, Lamin A splicing inconclusive and PNC inhibitor inactive.
CC1(C)CC(=O)c2sc(NC(=O)C3COc4ccccc4O3)nc2C1 (centres undefined) was read as ALOX12 inhib inactive, HPGD block inactive, ALDH1A1 inh 16µM, Lamin A splicing inactive and PNC inhibitor inconclusive.
O=C(/C(=N\Nc1ccc(Br)cc1)Sc1nnnn1-c1ccccc1)c1ccccc1 was read as ALOX12 inhib inactive, HPGD block inactive, ALDH1A1 inh 1.6µM, Lamin A splicing inconclusive and PNC inhibitor inactive.
For O=C(/C=C/c1ccco1)Nc1ccc(N2CCCC2)cc1 the results were ALOX12 inhib inactive, HPGD block inactive, ALDH1A1 inh inactive, Lamin A splicing inactive and PNC inhibitor inactive.
`CC(/C=N/NC(=O)CSc1ccccn1)=C\c1ccc(C(C)C)cc1` gave ALOX12 inhib inactive, HPGD block inactive, ALDH1A1 inh 25µM, Lamin A splicing inactive and PNC inhibitor inactive.
For C=C(CC(=O)O)C(=O)O (tested in a mixture with another compound) the results were ALOX12 inhib inactive[11.4 µM], HPGD block inactive and ALDH1A1 inh inactive[13.5 µM].
CC(Oc1ccccc1)C(=O)Nc1cccc([N+](=O)[O-])c1 (centres undefined) was read as ALDH1A1 inh inactive.
For CCCC[C@]1(C2CCCC2)Cc2cc(OCC(=O)O)c(Cl)c(Cl)c2C1=O the results were ALOX12 inhib inactive.
CS(=O)(=O)N(CC(=O)NCC1CCCO1)c1cccc([N+](=O)[O-])c1 (centres undefined) was read as ALDH1A1 inh inactive.
Screening O=C(CSc1n[nH]c(-c2ccccc2O)n1)N1CCCc2ccccc21 returned ALOX12 inhib inconclusive, HPGD block 10µM, ALDH1A1 inh inactive, Lamin A splicing inconclusive and PNC inhibitor inactive.
O=C(NCc1ccc(Cl)cc1)C1CCC(CNc2c(N3CCCCC3)c(=O)c2=O)CC1 (centres undefined) was read as ALOX12 inhib inactive, HPGD block inactive, ALDH1A1 inh inactive, Lamin A splicing inactive and PNC inhibitor inactive.
Screening Cc1ccc(NC(=O)Cn2c(=O)n(CC3CCC(C(=O)NC(C)C)CC3)c(=O)c3sccc32)cc1 (centres undefined) returned Lamin A splicing inactive.
For CC1CC2(NC(=O)NC2=O)C(C)CN1C (centres undefined) the results were ALOX12 inhib inactive, HPGD block inactive, ALDH1A1 inh inactive, Lamin A splicing inactive and PNC inhibitor inconclusive.
Screening CC1CCCN(c2ncnc3c2nc2n3CCCCC2)C1 (centres undefined) returned Lamin A splicing inactive.
`C=C1CC[C@H](O)C/C1=C/C=C1\CCC[C@]2(C)C([C@H](C)CCCC(C)(C)O)CC[C@@H]12` (some centres undefined) gave ALDH1A1 inh inactive.
For O=C(Nc1ccc(Cl)cc1)N1CCC(CO)(Cc2ccccc2)CC1 the results were ALDH1A1 inh 12.6µM and Lamin A splicing inconclusive.
Cc1ccc(C(=O)N2NC(c3ccc(F)cc3)C3C(=O)N(c4ccc(C)cc4)C(=O)C32)cc1 (centres undefined) was read as ALOX12 inhib inactive, HPGD block inactive, ALDH1A1 inh inactive, Lamin A splicing inactive and PNC inhibitor inactive.
`CN(C)CCOC(=O)c1ccc(N)cc1` gave ALOX12 inhib inactive[11.4 µM], HPGD block inactive and ALDH1A1 inh inactive[13.5 µM].
Screening CCCc1cc(Nc2ccccc2OCC)n2ncnc2n1 returned ALOX12 inhib inactive, HPGD block 7.1µM, ALDH1A1 inh inactive, Lamin A splicing inactive and PNC inhibitor inactive.
Screening CCOC(=O)c1c(C)n(C(=O)c2ccco2)c(=O)n1C(=O)c1ccco1 returned ALOX12 inhib inactive, HPGD block 22µM, ALDH1A1 inh inactive, Lamin A splicing inactive and PNC inhibitor inactive.
For COc1cccc(Nc2ncc3nc(-c4ccc(F)cc4)c(=O)n(C[C@H]4CCCO4)c3n2)c1 the results were ALOX12 inhib inactive, HPGD block inactive and ALDH1A1 inh inactive.
COCCNC(=O)/C=C/c1c(Cl)cccc1Cl was read as ALOX12 inhib inactive, HPGD block 13µM, ALDH1A1 inh inactive, Lamin A splicing inactive and PNC inhibitor inconclusive.
`O=C(NCC1CCCO1)c1onc(CSc2ccccc2)c1C(=O)O` (centres undefined) gave ALOX12 inhib inactive, HPGD block inactive, ALDH1A1 inh inactive, Lamin A splicing inactive[0.0737 µM] and PNC inhibitor inactive.
O=C(CCc1ccccc1)n1nc(-c2ccco2)nc1SCc1ccccc1 was read as ALOX12 inhib inactive, HPGD block 8.91µM, ALDH1A1 inh inactive, Lamin A splicing inactive and PNC inhibitor inconclusive.
For Oc1ccc(/C=N/Nc2cccc3cccnc23)c(O)c1 the results were ALOX12 inhib inactive, HPGD block 15.8µM, ALDH1A1 inh inconclusive, Lamin A splicing inconclusive and PNC inhibitor inactive.
COc1cc(C(=O)NC(=S)Nc2ccc(N3CCCC3)cc2)cc(OC)c1OC was read as ALOX12 inhib inconclusive, ALDH1A1 inh 28µM, Lamin A splicing inconclusive and PNC inhibitor inactive.
For N[C@@H](CSCc1ccccc1)C(=O)O the results were ALOX12 inhib inactive[11.4 µM], HPGD block inactive and ALDH1A1 inh inactive[13.5 µM].
`COc1ccc(/C=C/C(=O)OCC(=O)NCC2CCCO2)cc1` (centres undefined) gave ALOX12 inhib inactive, HPGD block inactive, ALDH1A1 inh inconclusive, Lamin A splicing inconclusive and PNC inhibitor -81.6.
COC(C(=O)Nc1cccc([N+](=O)[O-])c1)c1ccccc1 (centres undefined) was read as ALDH1A1 inh 20µM.
CN1CCN(C(=O)c2ccc(-n3c(=O)c(=O)[nH]c4ccccc43)cc2)CC1 was read as ALOX12 inhib inactive, HPGD block inactive and ALDH1A1 inh inactive.

Source: PubChem (National Center for Advancing Translational Sciences (NCATS))
